Screening results (PubChem)
TDP1 inh – qHTS Assay for Inhibitors of Tyrosyl-DNA Phosphodiesterase (TDP1); Potency, µM (top dose mostly 130 µM), for inactives: at the top dose activity change, negative = inhibition, most hits filed as inhibitors; Tyrosyl-DNA phosphodiesterase 1 (Homo sapiens), Q9NUW8; recombinant TDP1, AlphaScreen DNA substrate cleavage; 350,000 tested, 0.28% active; note: % is set by controls: 0 for no effect and ±100 for the full control effect; nearly all actives have a fitted effect of over 40% in size
Target sequence (Q9NUW8 whole entry, looked up): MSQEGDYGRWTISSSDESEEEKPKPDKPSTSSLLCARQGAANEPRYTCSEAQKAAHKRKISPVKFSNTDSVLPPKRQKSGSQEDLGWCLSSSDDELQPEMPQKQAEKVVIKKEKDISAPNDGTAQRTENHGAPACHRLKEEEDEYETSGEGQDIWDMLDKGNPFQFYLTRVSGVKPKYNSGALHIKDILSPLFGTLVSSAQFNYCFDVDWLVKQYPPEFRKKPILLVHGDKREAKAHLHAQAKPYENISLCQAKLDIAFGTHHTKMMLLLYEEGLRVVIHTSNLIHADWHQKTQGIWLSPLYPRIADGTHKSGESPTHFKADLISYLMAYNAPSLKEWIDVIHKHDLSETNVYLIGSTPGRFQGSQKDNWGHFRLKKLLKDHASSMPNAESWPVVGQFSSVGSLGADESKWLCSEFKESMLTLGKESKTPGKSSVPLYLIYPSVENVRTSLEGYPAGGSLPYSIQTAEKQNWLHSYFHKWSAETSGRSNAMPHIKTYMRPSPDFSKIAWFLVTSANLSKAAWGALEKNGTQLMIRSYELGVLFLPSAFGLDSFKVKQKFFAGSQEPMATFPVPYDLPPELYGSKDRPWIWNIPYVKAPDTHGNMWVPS
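Steps: enzyme plus compound, 15 min RT; add biotin/phosphotyrosine-FITC oligonucleotide (15 nM final), react 5 min; add donor/acceptor beads (10 ug/ml final), 10 min; read AlphaScreen. Tdp1 at 1 nM final.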
DT40 TDP1 no CPT – qHTS for Inhibitors of human tyrosyl-DNA phosphodiesterase 1 (TDP1): qHTS in cells in absence of CPT; AID 686978, 2013; Potency, µM (titrated, usually from 46.2 µM), for the others: top-dose activity change, negative = growth inhibition, hits mostly inhibitors; DT40 Tdp1-/- hTDP1 cells, no CPT, ATP luminescence, 48 h; 420,000 tested, 15% active; note: % is set by controls: 0 for no effect and ±100 for the full control effect; nearly all actives have a fitted effect of over 55% in size
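Stably hTDP1-transfected Tdp1-null chicken DT40 cells were treated with library compounds minus camptothecin and grown for at least 48 hr at 37 °C, after which cellular ATP was quantified by luminescence.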
ClpP mod – qHTS Assay for Activators of ClpP; 340,000 tested, 1.9% active; Potency, µM (doses to about 57.5 µM), for inactives: top-dose activity change, negative = active; ATP-dependent Clp protease proteolytic subunit (Bacillus subtilis (strain 168)), P80244; purified B. subtilis ClpP, FRET peptide cleavage, 20 min; AID 651965, 2013; active = well fitted falling curve with a large enough effect; inconclusive = small, poorly fitted or top-dose-only effect; inactive = no such curve, though single readings can be large or run the other way; note: the source files actives as falling curves though it sought activators and does not explain the sign; nearly all actives have a fitted effect of over 65% in size
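ClpP 10 microg/mL final, pH 8 Tris/KCl buffer with BSA, glycerol, Tween-20; compound pinned in; FRET-FV substrate; RT 20 min; Ex320/Em430; ΔFRET vs ADEP 5.8 microM, DMSO, no enzyme.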
TDP1 cell CPT – qHTS for Inhibitors of human tyrosyl-DNA phosphodiesterase 1 (TDP1): qHTS in cells in presence of CPT; chicken DT40 Tdp1-/-;hTDP1 cells + 20 nM CPT, ATP luminescence, 48 h; Potency, µM (titrated, usually from 46.2 µM), without a hit: at the top dose activity change, negative = growth inhibition, actives largely listed as inhibitors; 420,000 tested, 12% active; AID 686979, 2013; note: % is set by controls: 0 for no effect and ±100 for the full control effect; nearly all actives have a fitted effect of over 55% in size
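Cell growth measured by CellTiter-Glo luminescence after a minimum 48 h, 37 C compound exposure with 20 nM CPT in Tdp1-knockout DT40 cells stably expressing hTDP1, seeded 400/well; qHTS titration format.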
* hit, by the source's call; u = inconclusive; x = no result shown; [ ] = dose if it differs, or a comment. Only some compounds are listed: those with a hit (about 17% of all), similar ones and a draw of the others. Unless noted, calls come from the whole dose curve; as a rule, active = well fitted curve in the direction sought with a large enough effect; inconclusive = small, poorly fitted or top-dose-only effect, or another doubt; inactive = no such curve, though single readings can be large; an effect the other way counts as inactive or inconclusive. Potency is the fitted concentration of half-maximal effect.

SMILES	TDP1 inh	DT40 TDP1 no CPT	ClpP mod	TDP1 cell CPT
CN1CCN(C(=O)CN(C)S(=O)(=O)c2ccc3ccccc3c2)CC1	-6%	-25%	x	18%
CN(CC(=O)N1CCN(c2ncccn2)CC1)S(=O)(=O)c1ccc(Cl)cc1	5%	-15%	x	4%
CCC(=O)c1ccc(OCC(=O)Nc2ccc3c(c2)OCCO3)cc1	3%	12µM*	-2%	-19%
CC1CC(C)CN(S(=O)(=O)c2ccc3c(c2)CC(C)N3C(=O)C2CC2)C1 (configuration not stated)	1%	15µM*	-5%	18µM*
COc1ccc(/C=C\c2onc(C)c2S(=O)(=O)N2CCC(C(=O)Nc3ccc(C)c(F)c3)CC2)cc1	2%	6.5µM*	-10%	5.2µM*
Cc1cc(C)cc(OCC(=O)Nc2ccccc2N2CCCCC2)c1	-2%	u	1%	u
O=C(N/N=C/c1ccc(-c2cccc([N+](=O)[O-])c2)o1)c1ccc([N+](=O)[O-])cc1	8%	16µM*	x	u
CC1(C)Oc2ccc(C#N)cc2[C@H](N2CCCC2=O)[C@H]1O	8%[56.1 µM]	x	x	x
CN(Cc1ccccc1)C(=O)c1cccc(NC(=O)Cc2ccc(NC(=O)C3CCCN(C(=O)C4CCCCC4)C3)cc2)c1 (configuration not stated)	x	u	0%	16µM*
O=S(=O)(Nc1ncccn1)c1ccccc1	2%	16µM*	0%	u
CCC(C)Sc1cc(-c2nc3ccc(C)cn3c2NCc2ccccc2)ccc1OC (configuration not stated)	x	4.1µM*	u	4.6µM*
CCOC(=O)c1ccc(N2C(=O)CC(N3CCCC(C)C3)C2=O)cc1 (configuration not stated)	6%	u	2%	13µM*
C#CCOCCOCCOCCNc1nc(N2CCOCC2)nc(N2CCN(C(=O)CCCCCCCCCCNC(=O)[C@@H]([C@H](C)O)n3cc(C)nn3)CC2)n1	1%	16µM*	-3%	u
C/C(=N\NC(=S)NCc1ccccc1)c1ccc(Br)cc1	8%	u	x	u
COC(=O)/C=C1/C(=O)N/C(=N\c2nc(C)cc(C)n2)N1c1ccc(OC)cc1	3%	1%	x	21%
CC(=O)Nc1ccc(C(=O)N2CCCCC2c2cc(C(=O)Nc3cccc(C#N)c3)no2)cc1 (configuration not stated)	x	u	-1%	u
Cc1ccc(NC(=O)C2CCCN(S(=O)(=O)c3c(C)n[nH]c3C)C2)cc1Cl (configuration not stated)	-2%	u	-1%	u
Cc1csc(C(C)N(C)C(=O)c2cnn(-c3nccc(-c4cc(C)sc4C)n3)c2C)n1 (configuration not stated)	x	u	x	-6%[9.04 µM]
CCc1nnc2c(Nc3ccc(N(CC)CC)cc3C)nc3ccccc3n12	6%	18µM*	0%	18µM*
CCOC(=O)CC/C(C)=N\N=C1\SC(CC(=O)O)C(=O)N1c1ccccc1 (configuration not stated)	-11%	-7%	x	10%
Cc1ccc(NC(=S)NNC(=O)Nc2ccccc2)cc1	5%	u	x	u
O=C1N[C@@H](Cc2ccccc2)COC(=O)[C@@H](Cc2ccc(F)cc2)C/C=C\C[C@@H]1CC(=O)N(CCO)Cc1ccccc1	1%	18µM*	-5%	23µM*
C=C[C@H](C)[C@](C)(O)c1ccccc1	7%	x	x	x
Cc1cc(C)c(CSc2ncc(-c3ccc([N+](=O)[O-])cc3)[nH]2)c(C)c1	8%	10µM*	-7%	16µM*
COC(=O)CC1Oc2ccccc2-n2cc(-c3ccc(C)cc3)nc21 (configuration not stated)	6%	3.3µM*	-1%	5.8µM*
SMILES	TDP1 inh	DT40 TDP1 no CPT	ClpP mod	TDP1 cell CPT
CC(C)(C)[C@@H]1COC(=O)[C@H](Cc2ccc(F)cc2)C/C=C\C[C@H](CC(=O)N(CCO)Cc2ccccc2)C(=O)N1	1%	21µM*	1%	13µM*
O=C(O)CCCN1C(=O)/C(=C\c2ccccc2OCc2ccccc2)SC1=S	x	2%	x	2%
O=C1OCC/C1=C\c1ccccc1	3%	4%	-1%	-3%
COc1ccc2c(c1)c1ccc3c(c1n2C)C(=O)C=CC3=O	6%	0.52µM*	-1%	0.73µM*
COc1ccccc1CNC(=O)CCCn1c(=O)c2cccn2c2ccccc21	0%	29µM*	-3%	u
CC(C)(C)c1ccc(C(=O)N/N=C/c2ccc(OCCCF)cc2)cc1	0%	-25%	-2%	2%
CCC(=O)N(Cc1cc2c(C)ccc(C)c2[nH]c1=O)C1CCCCC1	5%	16µM*	u	u
O=C(O)CCSc1ccccn1	3%	0%	x	-4%
CC[C@H](C)[C@H](N)C(=O)N[C@@H](CC(N)=O)C(=O)N1CCC[C@H]1C(=O)N[C@H](C(=O)N[C@@H](Cc1ccc(O)cc1)C(=O)N[C@@H](CCCN=C(N)N)C(=O)N[C@@H](CC(C)C)C(=O)N[C@@H](CCCN=C(N)N)C(=O)N[C@@H](Cc1ccc(O)cc1)C(N)=O)[C@@H](C)CC	11%	x	x	x
CC(NC(=O)C1CC1)C(c1cccs1)N1CCOCC1 (configuration not stated)	1%	5%	-1%	-10%
Cc1ccc(NC(=O)CSCC(=O)N2CCN(c3cccc(C(F)(F)F)c3)CC2)cc1	x	15µM*	1%	u
COc1cc(CNC(=O)c2cc(-c3cc(F)ccc3OCC3CCCO3)n[nH]2)cc(OC)c1 (configuration not stated)	x	21µM*	-4%	u
COc1ccc(CNC(=O)C(C(C)C)N2Cc3ccccc3C2=O)cc1 (configuration not stated)	2%	-28%	2%	-23%
Cc1c(NC(=O)C(C)(C)Oc2ccc(Cl)cc2)cccc1-c1nc2ccccc2o1	-5%	u	u	u
CC1(C)SC(=S)N(/N=C/c2ccccc2O)C1N(O)C(=O)Nc1ccccc1 (configuration not stated)	6%	16µM*	x	12µM*
Cn1c(SCC(=O)Nc2ccc3c(c2)OCO3)nnc1C(F)(F)F	-1%	-3%	-1%	14%
O=C(Nc1ccc(F)cc1F)N1CCCN(c2ccc(C(F)(F)F)cn2)CC1	x	u	-2%	u
Cc1nc(-c2ccc(C)c(S(=O)(=O)N3CCC(C(=O)NCc4ccc(F)cc4)CC3)c2)no1	0%	5.2µM*	-1%	2.6µM*
Cc1cccc(-c2noc(CCCC(=O)N3CCOCC3)n2)c1	2%	-27%	1%	0%
